Only a selection was taken, and hits are over-represented in it overall.
LmPK inhibitor = qHTS Assay for Inhibitors of Leishmania Mexicana Pyruvate Kinase (LmPK); Q27686; purified LmPK, Kinase-Glo ATP luminescence, 1 h; Potency, µM (titrated, usually from 57.5 µM), for inactives: at the top dose activity change, negative = inhibition, actives largely listed as inhibitors; hit rate 0.37% among 290,000; also: potency is read from the fitted curve at half-maximal effect; % is scaled to controls: 0 for no effect and ±100 for the full control effect
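0.1 nM LmPK, 0.5 mM PEP, 0.1 mM ADP; 50 mM imidazole pH 7.2, 7 mM MgCl2, 50 mM KCl; 1 h RT. Kinase-Glo luminescence readout, normalized to no-enzyme (full inhibition) and uninhibited wells.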
Giardia FBPA inh = qHTS Assay for Inhibitors of Fructose-1,6-bisphosphate Aldolase from Giardia Lamblia; A8B2U2; purified Giardia FBPA; Potency, µM (doses to about 59.6 µM), for inactives: at the top dose activity, negative = inhibition, most hits filed as inhibitors; hit rate 0.71% among 290,000; AID 2451, 2010; also: potency is read from the fitted curve at half-maximal effect; % is scaled to controls: 0 for no effect and ±100 for the full control effect; nearly all actives have a fitted effect of over 55% in size
Target sequence (A8B2U2 whole entry, looked up): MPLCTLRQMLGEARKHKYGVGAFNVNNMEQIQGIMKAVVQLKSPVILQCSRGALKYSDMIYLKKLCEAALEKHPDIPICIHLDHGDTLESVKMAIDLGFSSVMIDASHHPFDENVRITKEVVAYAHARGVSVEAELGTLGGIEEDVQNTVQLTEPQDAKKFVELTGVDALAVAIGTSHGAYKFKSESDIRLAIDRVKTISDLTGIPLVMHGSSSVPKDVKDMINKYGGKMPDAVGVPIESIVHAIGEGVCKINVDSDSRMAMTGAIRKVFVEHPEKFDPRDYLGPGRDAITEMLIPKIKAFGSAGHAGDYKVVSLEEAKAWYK
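40 nM FBPA preincubated 10 min at RT with compound (up to 57.5 uM final), then substrate plus GAPDH/TPI/NAD/arsenate coupling and diaphorase/resazurin added. Fluorescence read after 20 min at RT, 525/598 nm.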
Cycloheximide cs = Cycloheximide Counterscreen for Small Molecule Inhibitors of Shiga Toxin. cell reporter, cycloheximide protein synthesis inhibition counterscreen. max response, %. hit rate 12% among 300,000. AID 2314, 2010; in the data active = max response mostly above about 13%, no sharp cut-off; inactive = mostly below about 14%; also: read at 38.3 µM for the half of the compounds with a filed dose; 0% is about no effect
Tb PYK inh = qHTS of Trypanosoma Brucei Inhibitors | pyruvate kinase (Trypanosoma brucei), Q57TT1 | TbPYK enzyme, Kinase-Glo Plus ATP luminescence, 45 min | Potency, µM (series often up to 76.8 µM), without a hit: at the highest dose activity, negative = inhibition, actives largely listed as inhibitors | hit rate 0.12% among 410,000 | AID 624173, 2012; also: potency is read from the fitted curve at half-maximal effect; % is scaled to controls: 0 for no effect and ±100 for the full control effect; nearly all actives have a fitted effect of over 50% in size
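T. brucei PYK with substrate was exposed to pin-transferred compounds across a concentration series, then started with 130 uM ADP (final). After 45 min at room temperature, Kinase-Glo Plus luminescence was read, normalized and curve-fitted.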
Shiga toxin inh = A qHTS for Small Molecule Inhibitors of Shiga Toxin. Vero cells, Shiga toxin protein synthesis inhibition reporter. inhibition, % at 38.7 µM. AID 2315, 2010. hit rate 9.2% among 290,000; in the data active = inhibition mostly above about 28%, no sharp cut-off; inactive = mostly below about 43%; also: 0% is about no effect
RE007 growth inh = qHTS Assay for Inhibitors of the HIV-1 protein Vpr; hit rate 0.21% among 360,000; S. pombe RE007 Vpr strain, BacTiter-Glo ATP luminescence, 24 h; AID 651644, 2012; Potency, µM (highest dose often 92.2 µM), for the others: at the top dose activity change, negative = less growth, hits mostly inhibitors; active = well fitted falling curve with a large enough effect; inconclusive = small, poorly fitted or top-dose-only effect; inactive = no such curve, though single readings can be large or run the other way; also: potency is read from the fitted curve at half-maximal effect; % is scaled to controls: 0 for no effect and ±100 for the full control effect; nearly all actives have a fitted effect of over 50% in size
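Fission yeast strain RE007, carrying one chromosomally integrated HIV-1 vpr copy, was seeded at OD 0.01 in PMG+AL medium with 23 nL pinned compound. After 24 h at 30 °C and 99% humidity, viability was read by BacTiter-Glo luminescence.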
An asterisk follows results filed as active; ? = inconclusive; nt = no result given; + = active, no number; [ ] = another dose, or the depositor's remark. Unless noted, calls follow the shape of the dose curve; as a rule, active = well fitted curve in the direction sought with a large enough effect; inconclusive = small, poorly fitted or top-dose-only effect, or another doubt; inactive = no such curve, though single readings can be large; an effect the other way counts as inactive or inconclusive.

SMILES | LmPK inhibitor | Giardia FBPA inh | Cycloheximide cs | Tb PYK inh | Shiga toxin inh | RE007 growth inh
Cc1cccc(C)c1OCc1cc(C(=O)N2CCC[C@H]2C(N)=O)no1 | -9% | nt | 14 | 3% | 25 | 13%
O=C(Cc1csc(-c2ccccc2)n1)NCc1ccc(F)cc1 | 5% | -1% | -1 | -1% | 4 | -13%
COC(=O)CCCCCN1C(=O)NC(CC2CC2)C(C(=O)OCc2ccccc2)=C1C (stereo unspecified) | nt | -1% | nt | nt | nt | nt
OC1(c2cccc(C(F)(F)F)c2)CCN(c2ccc(-c3ccccc3)nn2)CC1 | -2% | 6% | 38* | 0% | 67* | -12%
COc1ccc(S(=O)(=O)NCc2ccco2)cc1-c1nnc2c3ccccc3c(C)nn12 | -5% | -4% | 40* | 4% | 43 | 51%
O=C(Nc1ccc2ccccc2c1)c1ccc(NS(=O)(=O)c2ccc(Br)s2)cc1 | -1% | -2% | 36* | 8% | 46* | -4%
O=C(Nc1ccc2c(c1)OCO2)c1cncc(Br)c1 | -5% | 5% | 32* | 0% | 66* | -11%
O=Cc1cccc(OC(=O)c2ccc(Cl)cc2Cl)c1 | 1% | -3% | 26* | nt | 51 | nt
CCCCOC(=O)CSc1nc2c(cc1C#N)C(=O)CC(C)(C)C2 | 1% | 3% | 47* | 0% | + | -27%
COc1cc(CNCc2cccs2)ccc1OCc1cccs1 | -3% | -12% | 17 | -6% | -8 | -3%
Cc1ncoc1C(=O)N1CCc2c([nH]c3ccccc23)C1C1CCCCC1 (stereo unspecified) | -2% | -1% | 52* | -5% | 72* | -1%
COc1ccc(Cl)cc1N(C)C(=O)Cn1cnc2sc(C)c(S(=O)(=O)N3CCN(c4ncccn4)CC3)c2c1=O | nt | nt | nt | 0% | nt | nt
CC(C)c1ccc(-c2noc(C3CCCN(C(=O)c4ccc(F)cc4F)C3)n2)cc1 (stereo unspecified) | -7% | 0% | 55* | -6% | 38* | 10%
COc1ccc2[nH]cc(CCN)c2c1 | -1% | -1% | -2 | -4% | -3 | -13%
Cc1cccc(C(=O)Nc2nc3c(s2)CCCC3)c1 | nt | nt | nt | -8% | nt | nt
Cc1nc(NCCCN2CCOCC2)c2cnn(-c3ccccc3)c2n1 | nt | nt | nt | 3% | nt | 3%
CCc1ccc2oc(-c3ccc(C)c(NC(=O)Cc4ccccc4)c3)nc2c1 | nt | nt | nt | 5% | nt | nt
CCCNc1nc(N)nc(-c2cc(Cl)ccc2OC)n1 | -3% | 3% | 8 | -25% | -7 | -10%
C/C(=N\NC(=O)c1c[nH]c2ccccc12)c1ccc(C)s1 | -4% | 0% | 25* | 0% | 38 | 3%
COc1cccc(-c2cc(C(=O)Nc3c(C)nn(Cc4ccccc4Cl)c3C)no2)c1 | nt | nt | nt | -9% | nt | nt
C=CCn1c(N)c(C(=O)NCCC2=CCCCC2)sc1=S | 2% | 7% | 49* | ? | 106* | -8%
CC(C)C(NC(=O)c1ccc(C(C)(C)C)cc1)C(=O)N1CCC(C(N)=O)CC1 (stereo unspecified) | nt | nt | nt | 3% | nt | 4%
O=C(O)c1ccccc1Nc1ccc(CCc2ccc(Cl)c(Cl)c2)cc1 | nt | ? | 16* | nt | 27* | nt
COc1cccc(C(=O)Nc2nnc(-c3ccc(Cl)cc3)o2)c1 | 7% | ? | -5 | -6% | -3 | -25%
O=C(COC(=O)c1cnccn1)c1cccc([N+](=O)[O-])c1 | -3% | -2% | -2 | 3% | 5 | 2%
SMILES | LmPK inhibitor | Giardia FBPA inh | Cycloheximide cs | Tb PYK inh | Shiga toxin inh | RE007 growth inh
C=CCOC(=O)CCCC(=O)NC1CCCCC1 | -3% | 0% | 8 | 1% | + | 8%
CC(=O)Nc1ccc2nc(NC(=O)c3cccnc3)sc2c1 | -9% | 4% | 27* | 6% | 46* | -5%
CCOC(=O)c1cnc2c(N=Nc3cccc(Cl)c3)c(N)nn2c1N | 1% | 5% | 7 | nt | -6 | nt
COCC(=O)Nc1sc2c(c1C(=O)OC)CCCC2 | -4% | -9% | 14 | 0% | 13 | -14%
Cn1ncc(Cl)c1C(=O)Nc1nc2ccc(Cl)cc2s1 | -25% | -11% | 66* | -16% | 56* | -24%
CCC(C)c1ccc(OCC(=O)Nc2ccc(Cl)cn2)cc1 (stereo unspecified) | -8% | 3% | 35* | nt | 22 | 7%[3.69 µM]
Cc1ccc(-c2nc(C#N)c(N3CCC(C)CC3)o2)cc1 | 3% | 5% | 17* | 0% | 65 | 2%
C/C(=N/NC(=O)c1ccco1)c1cccc(NC(=O)c2ccc(C)s2)c1 | 0% | -19% | 56* | -4% | 68* | -14%
CC(C)C(=O)Nc1ccc2nn(-c3ccccc3)nc2c1 | -2% | -1% | 39* | 0% | 103* | -2%
O=C(Nc1cc2c(oc1=O)CCCC2=O)c1ccc(Cl)cc1 | 1% | 0% | 20* | -9% | 23 | 6%
CCOc1cccc(C(=O)N/N=C/c2ccoc2)c1 | -1% | nt | 24* | -3% | 49* | -15%
COC(=O)Cc1cc(=O)[nH]c(Nc2nc3ccccc3o2)n1 | 4% | 0% | 17* | -6% | 31* | -2%
O=C(COc1ccc(F)cc1)c1ccc2c(c1)CCCC2 | nt | nt | nt | 2% | nt | -13%
Cc1nc(-c2ccccc2)sc1C(=O)Nc1ccccc1F | 2% | 4% | 46* | -1% | 29 | 19%
CCOC(=O)C1(Cc2cccc(F)c2)CCN(C(=O)c2ccoc2C)CC1 | 1% | -2% | 12* | -2% | 10 | 6%
COc1ccc(/C=N/N=C2/NC(=O)C(CC(=O)O)S2)cc1OCc1ccc(Cl)cc1 (stereo unspecified) | ? | 2% | 0 | ? | -12 | 34%
O=c1c2cccc3c(N4CCOCC4)ccc(c32)c2nc3ccccc3n12 | 3% | 5% | 29* | nt | 73* | nt
O=C(N/N=C/c1cccs1)c1cccnc1 | -7% | 1% | 3 | -17% | 27 | 0%
O=C1CCCC(O)=C1N=Nc1ccc(Cl)c(Cl)c1 | -8% | -8% | 23* | -1% | 15 | -23%
Cc1cccc(-c2nc3cc(NC(=O)COc4ccccc4F)ccc3o2)c1 | nt | nt | nt | -7% | nt | nt
COc1ccc2cc(-c3nnc(Nc4ccccc4)s3)c(=O)oc2c1 | nt | nt | nt | -5% | nt | nt
N#Cc1nc(NCCO)nc(Nc2ccccc2)n1 | nt | 2% | nt | nt | nt | nt
COc1cccc(NC(=O)NC(=O)c2c(C)cc(Cl)nc2Cl)c1 | 4% | -2% | -3 | 0% | -1 | -5%
CCOc1cc(C(=O)Nc2cc3c(cc2N2CCCC2)n(C)c(=O)c(=O)n3C)cc(OCC)c1OCC | nt | nt | nt | -4% | nt | nt
Cc1ccc(C(=O)COc2ccc3c(C)cc(=O)oc3c2)cc1 | 4% | 0% | -2 | -13% | -5 | -8%
